# Compound activity deposited in PubChem by several laboratories.
# In the library only some 4.8% were active in any assay of this set; here they are far more common.
# Beta cell apopt = blocks beta cell apoptosis | hit rate 0.8% among 300,000 | AID 435005 | protection from apoptosis, % (concentration not given with the values) | INS-1E cytokine-induced death, ATP luminescence, 48 h; percent of positive-control rescue, neutral wells zero;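 active = Every replicate reaches about 75%, or at least half do and their mean reaches it too, limit read from the data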;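 also: 0% = cytokine-treated negative control wells and 100% = positive control rescue; higher means more ATP so stronger rescue from cytokine killing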
# Mdm2-MdmX inh = human Mdm2/MdmX binding inhibition; hit rate 3% among 330,000; SaOS-2 split-luciferase Mdm2/MdmX complementation, luminescence; inhibition, % at 8 µM;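 active = inhibition of at least 50% at 8 µM in the primary screen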
# Target sequence (O15151 whole entry, looked up): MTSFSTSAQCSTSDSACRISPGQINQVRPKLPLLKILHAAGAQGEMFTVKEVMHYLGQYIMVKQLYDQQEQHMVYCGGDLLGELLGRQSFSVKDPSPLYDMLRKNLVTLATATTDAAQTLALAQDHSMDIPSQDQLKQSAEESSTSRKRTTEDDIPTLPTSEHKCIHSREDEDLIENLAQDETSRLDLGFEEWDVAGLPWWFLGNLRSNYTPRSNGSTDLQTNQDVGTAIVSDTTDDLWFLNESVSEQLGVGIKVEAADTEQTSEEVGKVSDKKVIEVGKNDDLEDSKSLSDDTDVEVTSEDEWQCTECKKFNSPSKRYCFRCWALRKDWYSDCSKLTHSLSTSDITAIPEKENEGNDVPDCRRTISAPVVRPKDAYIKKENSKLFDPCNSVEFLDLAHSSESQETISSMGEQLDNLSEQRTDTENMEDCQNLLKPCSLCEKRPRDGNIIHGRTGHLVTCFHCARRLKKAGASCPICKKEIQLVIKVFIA
# Target sequence (Q00987 whole entry, looked up): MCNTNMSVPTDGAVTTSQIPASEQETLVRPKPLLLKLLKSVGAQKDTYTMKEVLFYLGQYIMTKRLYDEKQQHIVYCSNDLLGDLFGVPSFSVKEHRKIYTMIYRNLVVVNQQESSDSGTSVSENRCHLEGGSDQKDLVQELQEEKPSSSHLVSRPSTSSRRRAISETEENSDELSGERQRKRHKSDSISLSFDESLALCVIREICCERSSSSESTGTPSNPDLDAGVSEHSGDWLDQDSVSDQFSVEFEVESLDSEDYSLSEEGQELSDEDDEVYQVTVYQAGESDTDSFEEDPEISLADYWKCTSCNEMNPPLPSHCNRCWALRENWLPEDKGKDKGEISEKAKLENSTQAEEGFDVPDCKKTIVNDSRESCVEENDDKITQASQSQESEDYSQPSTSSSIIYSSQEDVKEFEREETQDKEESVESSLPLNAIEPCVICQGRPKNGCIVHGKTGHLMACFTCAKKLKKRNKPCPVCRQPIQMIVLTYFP
# Calb FLC = C. albicans growth modulation with fluconazole; hit rate 0.57% among 300,000; C. albicans CaCi-2 (fluconazole-resistant clinical isolate) + fluconazole, Alamar Blue growth, 48 h; growth inhibition, % (concentration not given with the values);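 active = growth inhibition above about 58% in most replicates, limit read from the data, passing the limit was not always enough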;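 also: all wells also contain fluconazole at 8 µg/ml as a sub-toxic cotreatment; 0% = median of DMSO wells and 100% = median of geldanamycin control wells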
# MPTP block = inhibitors of mitochondrial permeability transition pore; isolated mouse mitochondria, Ca2+ swelling absorbance, 30 min; inhibition, % at 10 µM; hit rate 1.4% among 360,000;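 active = inhibition of 50% or more, scaled per plate between neutral and stimulator controls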;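 also: 0% = DMSO wells given calcium and 100% = 1 mM EGTA wells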
# CSC inhib = cancer stem cell inhibition; cancer stem cell-like cells viability, luminescence; AID 2717; inhibition, % at 7.5 µM; hit rate 1.1% among 300,000; in the data active = inhibition above about 75%; tested in HMLE shEcad cells
# Mdm2-MdmX conf = human Mdm2/MdmX binding inhibition, confirmed; shares compounds with Mdm2-MdmX inh; luminescent assay; inhibition, % at 8 µM; hit rate 55% among 10,000; AID 489028; in the data active = inhibition above about 40%
# FLuc counter = full-length luciferase inhibition in Mdm2/MdmX counter-screen; shares compounds with Mdm2-MdmX inh; hit rate 77% among 6,200; AID 504607; inhibition, % at 8 µM; SaOS-2 full-length luciferase counterscreen, luminescence;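 active = mean inhibition at 8 µM reaching about 37%, which flags the compound as non-specific, limit read from the data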;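 also: p53-null SaOS-2 cells with luciferase driven by a doxycycline-inducible promoter; compound on cells about two nights before reading with doxycycline added after day one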
# Active calls of the source: *; ? = inconclusive; nt = no result given.
SMILES,Beta cell apopt,Mdm2-MdmX inh,Calb FLC,MPTP block,CSC inhib,Mdm2-MdmX conf,FLuc counter
COc1ccc(CNC(=O)Cn2nnc(-c3ccc(NC(=O)C4CCCCC4)cc3)n2)cc1,3,61*,?,3,8,15,nt
Cc1sc(NC(=O)c2ccco2)nc1-c1ccc2c(c1)CC(C)N2C(=O)C1CC1 (stereo not drawn),27,85*,6,-3,58,55*,53*
COc1ccc(Nc2nc(N3CCCCC3)c3ccccc3n2)cc1,73,59*,-14,44,16,30,nt
COc1cc(-n2c(=O)c3ccccc3n(CC(=O)c3ccccc3)c2=O)cc(OC)c1OC,5,83*,1,0,-14,4,nt
CC(C)C[C@H](NC(=O)c1[nH]cnc1C(=O)Nc1ccccc1)C(=O)OC(C)(C)C,36,57*,22,1,-15,15,nt
O=S(=O)(CC(CN1CCCC1)N1CCCC1)c1ccc2ccccc2c1 (stereo not drawn),-3,75*,-3,-2,7,85*,56*
CCOc1ccccc1NS(=O)(=O)c1ccc(-c2cnc(C3CC3)o2)cc1,45,73*,24,1,17,56*,117*
C[C@@]12CCC=C[C@H]1[C@H](c1ccc3ccccc3c1/C=C/c1ccccc1)N(Cc1ccccc1)C2=O,13,65*,-1,2,66,15,nt
O=C(CCNS(=O)(=O)c1ccc(Cl)cc1)Nc1ccncc1,-8,5,-2,0,9,nt,nt
Cc1ccc(-c2nc3ncccc3o2)cc1NC(=O)CC(C)C,7,-5,5,0,-4,nt,nt
C[C@@H]1CN([C@H](C)CO)C(=O)CCCn2nncc2CO[C@H]1CN(C)S(=O)(=O)c1ccc(Oc2ccccc2)cc1,nt,nt,nt,2,nt,nt,nt
CC(NC(=O)Nc1cccnc1)(C(F)(F)F)C(F)(F)F,-1,8,0,2,-11,nt,nt
O=c1[nH]c(=O)n(CCc2ccc(F)cc2)c(O)c1C=NCc1ccc2c(c1)OCO2,-3,80*,-4,0,nt,6,nt
CCCCCCCCCn1ccc(=N)cc1,116*,91*,70,37,7,81*,24
Cn1c(SC2=CS(=O)(=O)c3ccccc32)nc2ccccc21,13,70*,92*,0,46,53*,3
O=[N+]([O-])c1cccc(S(=O)(=O)Nc2ccc3cn[nH]c3c2)c1,2,2,nt,-1,4,nt,nt
COc1ccc(NS(=O)(=O)c2cc(N)ccc2N2CCCC2)cc1,0,20,nt,1,15,nt,nt
Cc1cc(Nc2cc(Cl)nc(Sc3ccc(NC(=O)C4CC4)cc3)n2)n[nH]1,-7,69*,38,0,24,51*,52*
CCn1c(CC(=O)Nc2ccccc2F)nnc1SCC(=O)NC1CCCC1,-4,-3,-6,8,-7,nt,nt
COc1cc(OC)c2cc(C(=O)N/N=C/c3cccc(OC)c3O)[nH]c2c1,97*,69*,2,17,125*,62*,34
C[C@@H]1CC=C[C@@H]2[C@H]1C(=O)N(Cc1ccccc1)[C@H]2c1cccc(Br)c1,nt,65*,nt,-1,nt,11,nt
Cc1ccccc1NC(=O)CNC(=O)c1ccc(C(F)(F)F)cc1,1,7,-7,0,0,nt,nt
COCC(=O)NNC(=S)Nc1cccc(C)c1C,-3,-23,-15,0,-7,nt,nt
CCCCN(C)C(=O)Cn1c(=O)oc2cc(S(=O)(=O)N3CC(C)CC(C)C3)ccc21 (stereo not drawn),-6,1,-8,1,nt,nt,nt
Cc1nnc(N2C(=O)C(=O)/C(=C(/O)c3ccc4c(c3)OCCO4)C2c2ccc(F)cc2)s1 (stereo not drawn),-7,10,0,1,-7,nt,nt
SMILES,Beta cell apopt,Mdm2-MdmX inh,Calb FLC,MPTP block,CSC inhib,Mdm2-MdmX conf,FLuc counter
CCN(C)C1CN(Cc2cn(Cc3ccc(C(F)(F)F)cc3)nn2)S(=O)(=O)C1 (stereo not drawn),nt,nt,nt,0,nt,nt,nt
COc1ccc(NC(=O)NC2(C)CCS(=O)(=O)C2)cc1 (stereo not drawn),nt,12,-4,-3,nt,nt,nt
O=C(N[C@@H]1C/C=C\C[C@H](CC(=O)N(CCO)Cc2ccccc2)C(=O)N[C@@H](Cc2ccccc2)COC1=O)OCC1c2ccccc2-c2ccccc21,1,93*,nt,-1,40,43*,59*
O=C(CSc1ccccc1F)NCC(c1ccco1)N1CCCCC1 (stereo not drawn),nt,nt,nt,0,nt,nt,nt
CC(OC(=O)CCNS(=O)(=O)c1cccs1)C(=O)Nc1ccc(S(N)(=O)=O)cc1 (stereo not drawn),-9,-8,nt,-2,nt,nt,nt
C[C@@H]1CN([C@@H](C)CO)C(=O)c2cc(NC(=O)Nc3ccc(F)cc3)ccc2O[C@@H]1CN(C)Cc1ccc(Oc2ccccc2)cc1,59,94*,nt,2,137*,21,nt
CCOC(=O)[C@]12CCC=C1N(Cc1ccco1)C(=O)[C@H](CC(=O)N1CCCC1)C2,nt,nt,nt,0,nt,nt,nt
CCOC(=O)C1=CC[C@@H](c2ccccc2C(F)(F)F)N(S(=O)(=O)c2ccc(C)cc2)[C@H]1c1ccc(C#N)cc1,nt,nt,nt,2,nt,nt,nt
CN(C)C(=O)CCc1ccc2c3c([nH]c2c1)[C@]1(CCC2CCCC2)[C@@H](C(=O)N2CCOCC2)C[C@H](CC(=O)NCCC2=CCCCC2)C(=O)N1CC3,nt,54*,nt,-1,nt,57*,61*
COc1ccc(Nc2ncnc3ccccc23)c(OC)c1,-8,9,9,-1,-10,nt,nt
Cc1ccc(OCc2nnc(SCC(=O)Nc3nccs3)n2-c2ccccc2)cc1C,3,55*,-13,-1,-13,25,nt
COc1cc(OC)c(C(=O)O/N=C(\N)c2ccc(C)cc2)cc1OC,-8,69*,39,0,4,43*,104*
CC(C)C[C@H]1CN(CCCC[C@H]2CNC(=O)C(=O)N2CCc2ccc(O)cc2)C(=O)C(=O)N1CCc1ccccc1,nt,nt,nt,0,nt,nt,nt
O=C(CCl)N(CCc1ccccc1)CCc1ccccc1,3,91*,-12,-1,nt,8,nt
COc1ccccc1C/C(N)=N/OC(=O)c1cccs1,nt,51*,-19,0,nt,11,nt
N#C/C(=C(/O)CCl)c1nc(-c2ccccc2)cs1,-1,12,-6,37,-1,nt,nt
COc1cc(C(CCN2CCCC2)c2c(OC)cc(OC)c3c(-c4ccccc4)cc(=O)oc23)cc(OC)c1OC (stereo not drawn),-1,78*,-15,-1,-11,32,nt
CCN1C(=O)c2cccc3c(NC(=O)c4ccc(S(=O)(=O)N5CCOCC5)cc4)ccc1c23,-2,51*,-1,-1,-1,49*,94*
COc1cccc(N2CCN(c3ncnc4c3cnn4-c3ccc(C)cc3C)CC2)c1,49,90*,12,21,42,100*,28
CCOC(=O)c1cc(-c2ccccc2)sc1NC(=O)COC(=O)c1ccc(Cl)c(S(N)(=O)=O)c1,5,54*,-2,0,18,82*,88*
Cc1cccn2c(CN3CCCC(c4ccccc4)C3)c(C(=O)N3CCOCC3)nc12 (stereo not drawn),1,34,-5,0,-21,nt,nt
